# Screens as filed in PubChem BioAssay.
# Hits are enriched below; roughly 4% of the tested compounds scored in any of these assays.
# AF4-AF9 inh: blocks AF4 peptide binding to human AF9; AlphaScreen, biotin-AF4 peptide binding to FLAG-AF9; 350,000 compounds, 0.47% hits; P42568; inhibition, % at 10 µM;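 active = every replicate reaching a set inhibition limit, whatever the replicate mean, cut at about 25% in these data; inconclusive = mean inhibition reaches that limit but some replicates miss it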;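 note: 0% = plate neutral control median and 100% = total signal loss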
# DENV2 CPE: inhibitors of DENV2 cytopathic effect | 350,000 compounds, 1.7% hits | DENV2-infected cells, cytopathic effect rescue, plate reader | CPE inhibition, % at 9.99 µM; in the data active = CPE inhibition above about 20%, passing the limit was not always enough; inconclusive = no clear call, values can overlap the other calls; tested in BHK-21 cells;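 note: 0% = median of neutral control wells and 100% = median of positive control wells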
# RAD52 inh: RAD52 (human) annealing inhibition; P43351; recombinant RAD52 DNA annealing, FRET fluorescence; inhibition, % at 18.7 µM; 360,000 compounds, 0.46% hits; AID 651710;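 active = every replicate showing at least 50% inhibition; inconclusive = mean inhibition at least 50% but not in every replicate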
# FGF22 binding: shifts melting point of recombinant human FGF22; activity (Tm shift, normalised), % at 9.99 µM; recombinant FGF22 thermal shift, SYPRO orange fluorescence; percent of sucrose octasulfate shift, DMSO zero; 340,000 compounds, 1.5% hits; AID 651658; Q9HCT0;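 active = mean Tm shift, scaled 0 neutral to 100 positive control, at about 1.3% or above, every replicate too, limit read from the data; inconclusive = no clear call, values can overlap the other calls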
# ERAP1 inh: inhibitors of human ERAP1 aminopeptidase; inhibition, % at 10.7 µM; recombinant ERAP1, Leu-AMC fluorescence, 60 min; 340,000 compounds, 0.15% hits; Q9NZ08;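 active = mean replicate inhibition of at least 30%, or all replicates individually reaching that 30% level; inactive = mean below 30% and not every replicate reaching it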;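 note: 0% = neutral control wells and 100% = L-leucinethiol positive control wells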
# Starred values were filed as active, the others as inactive; ? = inconclusive; / = no result given; ! = not confirmed by another sample.
SMILES,AF4-AF9 inh,DENV2 CPE,RAD52 inh,FGF22 binding,ERAP1 inh
Cc1ccccc1-c1nc(NC(C)C)nc2ccsc12,-3.6,-8.6,5.8,-0.2,-2.4
COc1ccc(-c2nn(-c3ccccc3)cc2N)cc1,0.2,-0.7,-5.7,43.5*,-0.9
O=C(Nc1ccccc1F)N1CCCCN2[C@H](CO)[C@@H](c3ccc(-c4cccnc4)cc3)[C@@H]2C1,-2.8,-2.3,-8.9,-0.3,0.0
COc1ccc(C(=O)C2CCCN(C(=O)Cc3c(C)noc3C)C2)cc1OC (centres undefined),0.0,9.7,-1.1,43.4*,-3.4
COc1ccc(C(=O)OCc2c(-c3cccc(OC)c3)ncc3ccccc23)cc1,-2.1,21.9*,-19.9,-0.1,/
CCn1nnc(NC(=O)c2ccc([N+](=O)[O-])o2)n1,-1.6,-6.7,1.3,43.5*,-2.2
CC(=O)Nc1ccc2c(c1)C(=O)N(C)[C@H]1CC[C@H](CC(=O)Nc3cn(C)nc3C)O[C@H]1CO2,0.3,-4.2,2.1,-2.1,-0.1
O=C(O)CSc1ccn(Cc2ccccc2)c1,-1.7,50.7*,-9.3,0.1,-1.5
CCOC(=O)[C@@H]1[C@@H]2C=C[C@]3(O2)[C@H](C(=O)NCc2ccccc2)N(CCCCCCO)C(=O)[C@@H]13,-2.3,0.7,-160.9,1.0,3.5
COc1ccccc1C#Cc1ccc2c(c1)O[C@@H](CN(C)Cc1ccccc1)[C@@H](C)CN([C@H](C)CO)S2(=O)=O,-1.4,1.2,0.3,-0.4,-0.9
COc1ccccc1NC(=O)N[C@@H]1CC[C@H](CCn2cc(-c3ccccc3OC)nn2)O[C@H]1CO,2.9,?,13.3,1.2,1.0
CCCN(C)C[C@H]1OCCCC[C@@H](C)Oc2ccc(NS(=O)(=O)c3ccccc3)cc2C(=O)N([C@@H](C)CO)C[C@H]1C,2.3,13.8,54.4*,0.1,-2.4
C[C@@H]1CN([C@H](C)CO)C(=O)c2cc(NC(=O)Cc3ccccc3)ccc2O[C@@H](C)CCCCO[C@H]1CN(C)C(=O)NC1CCCCC1,0.7,-1.9,-26.2,0.1,1.0
Cc1cc(C)n2cc(CSc3ccc(Br)cc3)nc2n1,1.9,-7.2,-2.8,43.0*,-3.6
NC(=Nc1ccccc1)NC(=O)c1nc(Cl)c(N)nc1N,2.1,7.4,32.2,0.0,-4.0
Cc1noc(C)c1S(=O)(=O)N(C)C[C@H]1OCCCC[C@H](C)Oc2ccc(NC(=O)Nc3ccc(F)cc3)cc2C(=O)N([C@@H](C)CO)C[C@@H]1C,-3.0,72.8*,15.1,0.1,1.2
COc1cc(C(=O)NCC(=O)OCn2nnc3ccccc3c2=O)cc(OC)c1OC,-1.5,/,-7.6,0.3,-0.7
O=C(Nc1ccccc1)N(CCCN1CCOCC1)Cc1cccs1,1.4,-0.8,12.3,0.2,-3.2
CC1(C)CC(=O)N(c2ccc(C#N)cc2)C(=O)C1,-10.2,-0.1,1.8,-0.3,-2.9
CCCNC(=O)N(C)C[C@H]1Oc2ncc(-c3ccccc3)cc2C(=O)N([C@H](C)CO)C[C@@H]1C,-0.2,-4.5,5.0,0.0,-4.2
O=C(NCCc1c[nH]c2ccccc12)/C(=C\c1cccnc1)NC(=O)c1ccccc1Br,1.8,41.5*,-7.3,-0.3,-3.3
O=S1c2ccccc2Oc2ccccc21,-0.8,-1.5,-5.4,-0.2,0.9
CCCNC(=O)N1CC2(C1)CN(C(=O)CC)[C@@H](CO)c1[nH]c3cc(OC)ccc3c12,-2.4,-4.3,/,0.0,/
CC=Cc1ccc2n(c1=O)C[C@@H]1[C@@H](CO)[C@H](C(=O)N3CCc4ccccc4C3)N(C(=O)C3CC3)[C@H]21 (mixture of isomers),1.9,0.7,3.2,0.1,2.9
COc1ccc(-c2ccc(C3[C@H]4CNC[C@@H]3N4C(=O)Nc3ccccc3F)cc2)cc1 (some centres undefined),1.5,25.9*!,25.4,/,-0.5
COCC(=O)Nc1ccc2c(c1)OC[C@H](C)N(Cc1cccc(F)c1)C[C@H](C)[C@H](OC)CN(C)C2=O,4.4,4.6,-2.7,-0.5,0.7
C/C=C/c1ccc2c(c1)O[C@H](CN(C)C(=O)Nc1ccc(C(F)(F)F)cc1)[C@@H](C)CN([C@@H](C)CO)S2(=O)=O,3.8,10.8,9.8,-0.6,1.9
C[C@H]1CN([C@@H](C)CO)C(=O)Cc2cc(N(C)C)ccc2O[C@H]1CN(C)Cc1ccc(Oc2ccccc2)cc1,48.2*,-6.1,5.5,-1.5,-2.4
C[C@@H]1CN([C@H](C)CO)C(=O)c2cc(NC(=O)CCC(F)(F)F)ccc2O[C@@H](C)CCCCO[C@@H]1CN(C)C(=O)C1CCCCC1,0.0,87.5*,9.5,0.7,-1.2
N/C(=N\OC(=O)c1cccc(Cl)c1)c1ccncc1,-1.8,/,-2.1,44.5*,1.8
